# Data taken from a collection of fitness landscapes (doi:10.1126/science.1257360).
# Whole data set: some 140,000 sequences, median “enrichment ratio after two sorts for PhoP signalling” near 0, cut for the highest 2% near 11. Many of the other results were omitted from the sample, so the highest values are more common in it than they were.
# B1: PhoQ; a variant is named by its letters at X, in order, P23837 (parent)
# chain: MKKLLRLFFPLSLRVRFLLATAAVVLVLSLAYGMVALIGYSVSFDKTTFRLLRGESNLFYTLAKWENNKLHVELPENIDKQSPTMTLIYDENGQLLWAQRDVPWLMKMIQPDWLKSNGFHEIEADVNDTSLLLSGDHSIQQQLQEVREDDDDAEMTHSVAVNVYPATSRMPKLTIVVVDTIPVELKSSYMVWSWFIYVLSANLLLVIPLLWVAAWWSLRPIEALAKEVRELEEHNRELLNPATTRELTSLVRNLNRLLKSERERYDKYRTTLTDLTHSLKTPLXXLQXXLRSLRSEKMSVSDAEPVMLEQISRISQQIGYYLHRASMRGGTLLSRELHPVAPLLDNLTSALNKVYQRKGVNISLDISPEISFVGEQNDFVEVMGNVLDNACKYCLEFVEISARQTDEHLYIVVEDDGPGIPLSKREVIFDRGQRVDTLRPGQGVGLAVAREITEQYEGKIVAGESMLGGARMEVIFGRQHSAPKDE
# Variants of: B1
# Assay: enrichment ratio after two sorts for PhoP signalling (ratio (wild type AVST 3.29)); higher = more functional
# Conditions: with PhoP (E. coli)
row,Variant,enrichment ratio
1,FAWY,≤ 0.25
2,SDGA,≤ 0.25
3,GPWK,≤ 0.25
4,LRLK,≤ 0.25
5,SNTI,10.1
6,MHKW,≤ 0.25
7,IAWT,≤ 0.25
8,DASW,≤ 0.25
9,TCEG,≤ 0.25
10,GWNG,≤ 0.25
11,QLVN,≤ 0.25
12,FINA,≤ 0.25
13,ENVY,≤ 0.25
14,TCGI,25
15,VEGI,≤ 0.25
16,TCIL,≤ 0.25
17,TCSG,26.2
18,TCGL,13.5
19,KCSI,≤ 0.25
20,TCNL,4.28
21,FCSI,≤ 0.25
22,TCSI,23.8
23,KCSG,≤ 0.25
24,VCSG,0.44
25,GMGI,≤ 0.25
26,MHTY,≤ 0.25

row,Variant,enrichment ratio
1,LARC,≤ 0.25
2,RLPH,≤ 0.25
3,TNFS,≤ 0.25
4,RRNI,≤ 0.25
5,GIHS,≤ 0.25
6,YGWR,≤ 0.25
7,KELF,≤ 0.25
8,LMEL,≤ 0.25
9,FVVT,≤ 0.25
10,HNCQ,≤ 0.25
11,KTSH,≤ 0.25
12,QHHI,≤ 0.25
13,GMRC,≤ 0.25
14,KSND,≤ 0.25
15,TCND,20.6
16,HVST,≤ 0.25
17,TCVT,≤ 0.25
18,KCST,≤ 0.25
19,TCST,24.9
20,MCTV,≤ 0.25
21,EWLV,≤ 0.25
22,MTFH,3.3
23,QYHL,≤ 0.25
24,YKTG,≤ 0.25
25,SMFS,≤ 0.25
